{"source": "paper PMC4336329", "about": "(PLoS ONE, 2015)", "note": "Among all 310,000 compounds or so, about 2,200 (0.71%) showed an effect of 50% or more. The effect is printed as a negative number. The list comes from a sample in which strong results are over-represented; it also holds similar structures and randomly drawn compounds.", "data": [{"target": "human ether-à-go-go-related gene (hERG) potassium channel (human, UniProt Q12809)", "sequence (Q12809 whole entry, looked up)": "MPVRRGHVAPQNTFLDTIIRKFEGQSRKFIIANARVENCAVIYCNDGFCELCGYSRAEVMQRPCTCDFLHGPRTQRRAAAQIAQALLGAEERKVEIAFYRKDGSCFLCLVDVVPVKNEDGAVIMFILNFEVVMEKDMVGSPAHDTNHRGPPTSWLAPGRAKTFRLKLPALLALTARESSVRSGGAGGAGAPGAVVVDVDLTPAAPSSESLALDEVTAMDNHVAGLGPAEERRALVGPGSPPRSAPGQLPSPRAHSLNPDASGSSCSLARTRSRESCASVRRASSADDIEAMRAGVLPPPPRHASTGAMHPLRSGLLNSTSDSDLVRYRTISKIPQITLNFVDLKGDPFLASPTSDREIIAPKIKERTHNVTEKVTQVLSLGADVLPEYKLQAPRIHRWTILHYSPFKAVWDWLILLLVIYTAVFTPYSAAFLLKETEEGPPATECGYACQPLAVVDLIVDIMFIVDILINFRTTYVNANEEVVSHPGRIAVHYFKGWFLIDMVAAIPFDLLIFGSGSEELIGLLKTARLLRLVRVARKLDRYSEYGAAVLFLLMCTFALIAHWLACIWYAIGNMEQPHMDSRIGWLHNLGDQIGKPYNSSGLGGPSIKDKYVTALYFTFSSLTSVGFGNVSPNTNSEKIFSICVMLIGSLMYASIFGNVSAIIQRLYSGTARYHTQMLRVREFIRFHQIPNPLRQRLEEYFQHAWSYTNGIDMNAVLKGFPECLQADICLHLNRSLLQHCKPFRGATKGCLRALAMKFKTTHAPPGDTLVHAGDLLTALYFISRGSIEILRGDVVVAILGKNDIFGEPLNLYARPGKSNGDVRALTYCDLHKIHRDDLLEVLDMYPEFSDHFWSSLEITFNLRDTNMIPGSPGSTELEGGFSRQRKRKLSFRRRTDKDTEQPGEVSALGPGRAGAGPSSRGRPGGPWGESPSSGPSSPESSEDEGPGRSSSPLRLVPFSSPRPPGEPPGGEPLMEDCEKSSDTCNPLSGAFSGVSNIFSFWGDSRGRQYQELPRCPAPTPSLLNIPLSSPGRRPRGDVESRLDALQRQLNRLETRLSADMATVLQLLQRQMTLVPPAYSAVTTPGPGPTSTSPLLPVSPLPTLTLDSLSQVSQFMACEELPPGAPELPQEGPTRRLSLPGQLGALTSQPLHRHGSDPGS", "assay": "primary screen, population patch clamp on CHO cells stably expressing hERG; higher = less effect of the substance", "units": {"hERG current change (%, negative = inhibition) at 1uM": "%"}, "values": [{"smiles": "Cc1ccc(CN2C3=NCCCN3c3ccccc32)cc1.Cl", "hERG current change (%, negative = inhibition) at 1uM": -29.6}, {"smiles": "CC(=O)c1cccc(OCC(O)CN2CC=C(c3ccccc3)CC2)c1.O=C(O)C(=O)O", "note": "(centres unmarked)", "hERG current change (%, negative = inhibition) at 1uM": -50}, {"smiles": "COc1ccc(/C=C(/NC(=O)c2ccccc2)C(=O)NCCCn2ccnc2)cc1OC", "hERG current change (%, negative = inhibition) at 1uM": 15.3}, {"smiles": "Cc1ccc(N2CC(O)Cn3c2nc2c3c(=O)n(C)c(=O)n2C)cc1", "note": "(centres unmarked)", "hERG current change (%, negative = inhibition) at 1uM": 13.5}, {"smiles": "CCCN=Cc1c(CCC)[nH]n(-c2nc3ccccc3s2)c1=O", "hERG current change (%, negative = inhibition) at 1uM": -4.61}, {"smiles": "CC12CN3CC(C)(CN(C1)C3c1ccccc1)C2O", "note": "(centres unmarked)", "hERG current change (%, negative = inhibition) at 1uM": 9.98}, {"smiles": "COc1ccc2oc(=O)cc(CN3CCN(Cc4ccc(OC)c(OC)c4OC)CC3)c2c1", "hERG current change (%, negative = inhibition) at 1uM": -2.05}, {"smiles": "CCOCCCNc1nc2c(C)cccn2c(=O)c1/C=C1\\SC(=S)N(C(C)CC)C1=O", "note": "(centres unmarked)", "hERG current change (%, negative = inhibition) at 1uM": 10.1}, {"smiles": "CCCn1c2c(c(=N)c3c1CCC3)CCCC2.I", "hERG current change (%, negative = inhibition) at 1uM": 6.36}, {"smiles": "CCc1cc2c(NCCO)ncnc2s1", "hERG current change (%, negative = inhibition) at 1uM": 14.1}, {"smiles": "Cc1ccc(CN2CCN(Cc3ccc(-n4cccn4)cc3)CC2CCO)cc1", "note": "(centres unmarked)", "hERG current change (%, negative = inhibition) at 1uM": -65.5}, {"smiles": "O=[N+]([O-])/C=C/c1c(OCc2ccccc2)ccc2ccccc12", "hERG current change (%, negative = inhibition) at 1uM": -3.83}, {"smiles": "COc1ccc(C(=O)C2CCCN(Cc3ccc(C)s3)C2)c(OC)c1", "note": "(centres unmarked)", "hERG current change (%, negative = inhibition) at 1uM": -2.87}, {"smiles": "Br.CCOC(=O)c1c(CSC(=N)N)n(-c2ccc(C)cc2)c2cc(Br)c(OC(C)=O)cc12", "hERG current change (%, negative = inhibition) at 1uM": -36.7}, {"smiles": "CCOC(=O)N1CCN(Cc2cn[nH]c2-c2ccc(-c3ccccc3)cc2)CC1", "hERG current change (%, negative = inhibition) at 1uM": 7.03}, {"smiles": "Clc1ccc2nc(C3CCN(Cc4ccccc4)CC3)[nH]c2c1", "hERG current change (%, negative = inhibition) at 1uM": -73.7}, {"smiles": "CCn1c(=S)sc2c(=O)[nH]c(C)nc21", "hERG current change (%, negative = inhibition) at 1uM": 13.5}, {"smiles": "CC(C)(C)OC(=O)N[C@H](C(=O)OC(C)(C)C)c1ccc(C(F)(F)F)cc1", "hERG current change (%, negative = inhibition) at 1uM": 12.8}, {"smiles": "CCOc1ccccc1OCC(=O)O", "hERG current change (%, negative = inhibition) at 1uM": 12.1}, {"smiles": "Clc1ccc(-c2nc(NCCN3CCOCC3)c3ccccc3n2)cc1", "hERG current change (%, negative = inhibition) at 1uM": -16.9}, {"smiles": "O=C(CN1CCN(Cc2ccccc2)CC1)Nc1ccc([N+](=O)[O-])cc1C(=O)Nc1ccccc1F", "hERG current change (%, negative = inhibition) at 1uM": -56.8}, {"smiles": "COc1ccccc1N1CCN(C(=O)CCCN2C(=O)c3cccc4cccc(c34)C2=O)CC1.Cl", "hERG current change (%, negative = inhibition) at 1uM": -89.5}, {"smiles": "COc1ccc(-c2nc(CN3CCN(Cc4ccccc4)CC3)c(C)o2)cc1", "hERG current change (%, negative = inhibition) at 1uM": 4.17}]}]}
